Data on 37 compounds can be found in PubChem BioAssay (EPA / NIEHS).

A structure can be active in one record and inactive in another. The source made the active and inactive calls. How the source made its calls: active means hit-call score of the fitted dose curve at least 0.9, where 1 is the maximum; inactive means score below 0.9.

This test is described as follows: ATG_NFI_CIS: Attagene CIS-FACTORIAL HepG2 Assay for human Nuclear Factor I (NFI) (AID 2282989). The conditions noted are these: HepG2 cis-regulatory reporter, NFI response element transcription; actives raise or lower the signal. The procedure:
ATG_CIS is a cell-based, multiplexed-readout assay that uses HepG2, a human liver cell line, with measurements taken at 24 hours after chemical dosing in a 24-well plate.ATG_NFI_CIS is one of 52 assay component(s) measured or calculated from the ATG_CIS assay. It is designed to make measurements of mRNA induction, a form of inducible reporter, as detected with fluorescence intensity signals by Reverse transcription polymerase chain reaction (RT-PCR) and Capillary electrophoresis technology.Data from the assay component ATG_NFI_CIS was analyzed into 1 assay endpoint. This assay endpoint, ATG_NFI_CIS, was analyzed with bidirectional fitting relative to DMSO as the negative control and baseline of activity. Using a type of inducible reporter, measures of mRNA for gain or loss-of-signal activity can be used to understand the reporter gene at the transcription factor-level as they relate to the gene NFIA. Furthermore, this assay endpoint can be referred to as a primary readout, because this assay has produced multiple assay endpoints where this one serves a reporter gene function. To generalize the intended target to other relatable targets, this assay endpoint is annotated to the dna binding intended target family, where the subfamily is nuclear factor I.
Human liver HepG2 cells are transiently transfected with multiple reporter transcription units (MRTUs) in 6-well plates using FuGene 6 reagent (Roche; 3 ml FuGene/1 mg DNA). The MRTU constructs are regulated by a cis-regulating element (promoter). […] A major difference between the CIS and TRANS system is that in CIS activities of endogenous TFs are measured, whereas the TRANS assay evaluates changes in activities of exogenous, chimeric NR-Gal4 proteins. […] At the end of 24 hour incubation, total RNA was isolated using TriZol reagent (Invitrogen). The isolated RNA is then reverse-transcribed using oligo(dT) primer and Mo-MLV reverse transcriptase (Invitrogen) with DNAse I (Ambion) treatment for 30 min. The one-tenth of the produced cDNA was amplified by PCR using Taq DNA polymerase (Invitrogen) and two reporter sequence-specific primers. The PCR products were fluorescently labeled by primer extension with 6-arboxyfluorescein (6-FAM) 5'-labeled reporter sequence-specific primer (2 min at 95 C, 20 s at 68 C and 10 min at 72 C) and these products were digested with 5U of HpaI (New England Biolabs) for 2h at 37 C. The fragments were purified using Qiaquick PCR columns (Qiagen), analyzed on an ABI 3130xL genetic analyzer (Applied Biosystems) with peak positions identified by using a set of X-rhodamine (ROX)-labeled MapMarker1000 molecular weight standards (BioVentures). The raw capillary electrophoresis data was processed using Attagraph software (Attagene).
For the compound `CCCCC(CC)CO[N+](=O)[O-]` (stereo not given), the call was inactive.

Regarding `O=C1CCCN1`, the result was inactive.

With `Nc1cccc(Cl)c1`, the call was inactive.

For the compound `COc1cc(-c2ccc(N)c(OC)c2)ccc1N`, the AC50 was 79.8 µM (active) and the call was inactive.

`CCC[CH2][Sn]([Cl])([Cl])[Cl]`: the compound was called inactive.

For the compound `O=C(Nc1ccc2[nH]ccc2c1)c1cc2cc(F)ccc2n1Cc1cccc(F)c1`, the outcome was inactive.

For the compound `OCc1ccco1`, the compound was classed as inactive.

Turning to `CCN(CC)C(=O)Cl`, the result was inactive.

For `ClCCBr`, the result was inactive.

As to `Oc1c(I)cc(I)cc1I`, the result was inactive.

On to `C[C@H]1CCCC(=O)CCC/C=C/c2cc(O)cc(O)c2C(=O)O1`, for which the compound was called inactive.

Take `C[C@@H]1C[C@@H]([C@H](O)CC2CC(=O)NC(=O)C2)C(=O)[C@@H](C)C1`: the compound was classed as inactive.

For `COc1ccccc1OC`, the outcome was inactive.

As for `COP(=S)(OC)Oc1cc(Cl)c(Cl)cc1Cl`, the compound was called inactive.

For the compound `ClCc1ccccn1`, the compound was called inactive.

Take `COc1cc2c(cc1OC)[C@@]13CCN4CC5=CCO[C@H]6CC(=O)N2[C@H]1[C@H]6[C@H]5C[C@H]43`: the compound was classed as inactive.

Regarding `CCNc1nc(NC(C)(C)C)nc(SC)n1`, the compound was classed as inactive.

In the case of `O=[N+]([O-])c1c(Cl)c(Cl)cc(Cl)c1Cl`, the outcome was inactive.

`CCC(=O)c1ccccc1`: the compound was classed as inactive.

`CCOP(=S)(OCC)SCCS(=O)(=O)CC`: the call was inactive.

In the case of `CC(C)(OO)c1ccccc1`, the compound was classed as inactive.

Regarding `CCCCCCCCc1ccc(O)cc1`, the call was inactive.

As to `O=C(O)C(F)(F)C(F)(F)C(F)(F)C(F)(F)C(F)(F)C(F)(F)C(F)(F)C(F)(F)C(F)(F)C(F)(F)F`, the call was inactive and the AC50 was 157 µM (active).

In the case of `Cn1sc(Cl)cc1=O`, the compound was called inactive.

For the compound `Clc1ccc(COC(Cn2ccnc2)c2ccc(Cl)cc2Cl)cc1` (stereo not given), the compound was called inactive.

Turning to `c1ccc(N=NNc2ccccc2)cc1`, the concentration at half-maximal activity (AC50) is 180 µM (active).

As to `COP(=S)(OC)Oc1ccc(S(=O)(=O)N(C)C)cc1`, the outcome was inactive.

As for `CC(C)c1ccc(CO)cc1`, the result was inactive.

As to `O=C(O)C(Cl)(Cl)Cl`, the compound was called inactive.

As for `O=C1C2(Cl)C3(Cl)C4(Cl)C(Cl)(Cl)C5(Cl)C3(Cl)C1(Cl)C5(Cl)C24Cl` (stereo not given), the compound was classed as inactive and the AC50 was 17.2 µM (active).

Turning to `CC(=O)c1cc(C(C)(C)C)cc2c1CCC2(C)C`, the AC50 was 74.2 µM (active).

`O=C(OC1CCCCC1)c1ccccc1C(=O)OC1CCCCC1`: the result was inactive.

With `CC1CN1P(=O)(N1CC1C)N1CC1C` (stereo not given), the call was inactive.

As for `O=Cc1cccc(Oc2ccccc2)c1`, the outcome was inactive.

Regarding `COc1cc(OC)nc(NC(=O)NS(=O)(=O)c2ncccc2C(=O)N(C)C)n1`, the result was inactive.

As for `C[C@@H](Oc1ccc(Cl)cc1Cl)C(=O)O`, the compound was called inactive.

Consider `CC(=[OH+])/C=C(/C)[O-].CC(=[OH+])/C=C(/C)[O-].CC(=[OH+])/C=C(/C)[O-].[Al]`, for which the outcome was inactive.

A word on the AC50: it is the concentration at which the activity in the assay is half-maximal.
